Experimental data published in PubChem BioAssay AID743286 (National Center for Advancing Translational Sciences (NCATS), 2014).
In all, about 1,100 compounds went through this assay and about 340 (31%) were called active. Roughly 40% stayed inconclusive and do not appear here. The call rests on the fitted dose curve; in most records, active means well fitted inhibition curve with a large enough effect; inconclusive means small, poorly fitted or top-dose-only effect; inactive means flat fitted curve, though single readings scatter. These entries were drawn from the full list. Where a call stands in place of a potency, no number is given.

target: Phosphatidylinositol 5-phosphate 4-kinase type-2 alpha (Homo sapiens) (UniProt P48426); assay: qHTS for Inhibitors of PI5P4K: Confirmation in Primary Assay; conditions: PI5P4Kalpha enzyme, ADP-Glo luminescence, 60 min; series mostly up to 76.9 µM; further: nearly all actives have a fitted effect of over 65% in size
Sequence (P48426 whole entry, looked up): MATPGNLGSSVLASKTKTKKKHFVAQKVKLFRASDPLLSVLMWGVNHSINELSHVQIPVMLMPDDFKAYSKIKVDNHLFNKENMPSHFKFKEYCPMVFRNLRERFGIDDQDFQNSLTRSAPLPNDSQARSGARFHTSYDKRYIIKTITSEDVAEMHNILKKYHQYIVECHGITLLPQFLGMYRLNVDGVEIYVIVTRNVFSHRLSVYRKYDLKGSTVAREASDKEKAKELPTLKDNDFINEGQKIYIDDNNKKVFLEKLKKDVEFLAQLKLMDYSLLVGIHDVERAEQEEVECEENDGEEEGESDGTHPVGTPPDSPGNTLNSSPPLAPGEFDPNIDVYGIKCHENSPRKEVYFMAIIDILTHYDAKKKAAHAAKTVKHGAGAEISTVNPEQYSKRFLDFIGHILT
How it was run: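 Enzyme/substrate mix dispensed, compound transferred by pin tool, ATP (5 microM final) added to start; incubated 60 min RT. ADP-Glo reagent 1 (45 min) then reagent 2 (30 min); luminescence measured.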
Potency means the concentration at half of the fitted maximal effect.

| Compound | Potency |
| --- | --- |
| Cc1ccc(S(=O)(=O)N(C(=O)c2ccco2)c2cc3sc(=O)oc3c3ccccc23)cc1 | inactive |
| Cn1nnnc1Sc1ncnc2scc(-c3ccccc3C(F)(F)F)c12 | 17.8 µM (active) |
| C[C@H](NC(=O)c1cc2c(cn1)[nH]c1ccccc12)C(=O)O | 10 µM (active) |
| Cc1sc2ncn(CC(=O)N3CCC(C(N)=O)CC3)c(=O)c2c1S(=O)(=O)N1CC(C)CC(C)C1 (stereo not given) | inactive |
| CN(CC(=O)Nc1ccc(F)cc1)C(=O)c1cc(-c2ccco2)nc2ccccc12 | 14.1 µM (active) |
| CN1CCN(C(c2ccccc2)c2ccc(Cl)cc2)CC1 (stereo not given) | inactive |
| Cc1cccc(C)c1NC(=O)C(c1ccc(C(F)(F)F)cc1)n1c(=O)c(-c2ccco2)nc2ccccc21 (stereo not given) | inactive |
| CC(NC(=O)c1ccnn1C)C1CCCO1 (stereo not given) | inactive |
| COc1ccc(N2CCN(C(=O)c3[nH]c(C(F)(F)F)nc3-c3ccccc3)CC2)cc1 | inactive |
| O=C(COC(=O)C1CCCCC1)Nc1ccccc1OC(F)F | inactive |
| OCCCNc1nccc(-c2cc(Nc3cccc(Cl)c3)ncn2)n1 | 14.1 µM (active) |
| NC(=S)c1cc2ccc(O)cc2oc1=O | 14.1 µM (active) |
| CN(C)c1ccc2nc3ccc(=O)cc-3sc2c1 | 11.2 µM (active) |
| O=C(O)C1Nc2c(Cl)cc(Cl)c(Cl)c2C2C=CCC12 (stereo not given) | 8.91 µM (active) |
| O=C(c1ccc(F)cc1)c1cc2ccc(O)cc2oc1=O | 10 µM (active) |
| O=C(CCNS(=O)(=O)c1ccc(Br)s1)NCc1ccccc1Cl | inactive |
| NC(=O)[C@@H]1CC2(CC(c3cccc(NC(=O)COc4ccc(Cl)cc4)c3)=NO2)CN1C(=O)COc1ccc(Cl)cc1 (stereo not given in full) | inactive |
| Cc1cccc(NC(=O)CNC(=O)c2cccc(-n3cccc3)c2)c1C | 6.31 µM (active) |
| CCOC(=O)C1=C(N)N(c2ccccc2)C(=O)C1 | inactive |
| CC(=O)N1CCN(S(=O)(=O)c2cccc(C(=O)Nc3ccc(F)c(F)c3)c2)CC1 | inactive |
| CCCCCCNC(=O)c1cc(-c2ccco2)nc2ccccc12 | 7.08 µM (active) |
| COc1cccc(N2CCN(C(=O)c3ccc(CS(=O)c4ccccc4C)o3)CC2)c1 (stereo not given) | inactive |
| Cc1cc2[nH]c3c4ccccc4nc(C)c3c2cc1C | 28.2 µM (active) |
| O=C(Nc1cccc(S(=O)(=O)NC2=NCCCCC2)c1)c1cc(-c2ccco2)nc2ccccc12 | 2.82 µM (active) |
| COc1ccc(-c2nnn(CC(=O)N(CC(=O)NC3CCCC3)c3ccccc3)n2)cc1OC | inactive |
| CCc1nnc(NC(=O)c2cc(-c3ccc(C)o3)nc3ccccc23)s1 | inactive |
| Cc1cccc(S(=O)(=O)NC(=O)C2(C)CCN2C(=O)Cc2cc(F)ccc2F)c1 (stereo not given) | inactive |
| O=C(Cc1ccc(S(=O)(=O)N2CCOCC2)s1)Nc1nc2c(s1)CCCC2 | 14.1 µM (active) |
| NS(=O)(=O)c1ccc(NC(=O)c2ccc(S(=O)(=O)N3CCc4ccccc43)cc2)cc1 | 14.1 µM (active) |
| CC(C)C(=O)N1CCN(c2ccccc2NC(=O)c2ccco2)CC1 | inactive |
